Assay results reported in publication PMC11024108.

Target: Malate dehydrogenase, mitochondrial (UniProt P40926)
Assay: cross-link between two proteins; cross-linking mass spectrometry

Chain of Succinate dehydrogenase [ubiquinone] flavoprotein subunit, mitochondrial, P31040 (P31040 whole entry): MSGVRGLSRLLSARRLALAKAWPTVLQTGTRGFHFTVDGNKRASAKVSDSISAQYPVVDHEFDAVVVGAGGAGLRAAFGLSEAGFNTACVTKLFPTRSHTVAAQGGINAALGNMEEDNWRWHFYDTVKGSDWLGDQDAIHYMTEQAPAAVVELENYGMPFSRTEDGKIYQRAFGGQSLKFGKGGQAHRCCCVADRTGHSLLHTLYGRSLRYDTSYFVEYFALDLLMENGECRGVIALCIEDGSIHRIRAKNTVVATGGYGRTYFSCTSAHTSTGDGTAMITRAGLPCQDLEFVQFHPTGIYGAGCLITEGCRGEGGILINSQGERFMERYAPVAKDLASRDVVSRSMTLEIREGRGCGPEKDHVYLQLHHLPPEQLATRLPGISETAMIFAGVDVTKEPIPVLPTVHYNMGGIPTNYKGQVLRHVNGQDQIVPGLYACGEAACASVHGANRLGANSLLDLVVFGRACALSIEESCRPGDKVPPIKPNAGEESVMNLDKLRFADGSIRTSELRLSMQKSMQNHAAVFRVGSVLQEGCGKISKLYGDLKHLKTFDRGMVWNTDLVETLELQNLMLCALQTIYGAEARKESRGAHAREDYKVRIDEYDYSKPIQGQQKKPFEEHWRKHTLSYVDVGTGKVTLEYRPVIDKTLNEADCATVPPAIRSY
Chain of Peptidyl-prolyl cis-trans isomerase F, mitochondrial, P30405 (P30405 whole entry): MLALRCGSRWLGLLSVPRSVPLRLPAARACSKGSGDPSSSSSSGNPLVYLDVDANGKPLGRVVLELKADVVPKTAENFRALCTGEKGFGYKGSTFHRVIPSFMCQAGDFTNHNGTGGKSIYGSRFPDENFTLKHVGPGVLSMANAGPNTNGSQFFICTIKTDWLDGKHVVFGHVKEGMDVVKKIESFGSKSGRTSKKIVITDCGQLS

Listed as a hit, yes:
Glutathione reductase, mitochondrial, P00390
Dihydrolipoyl dehydrogenase, mitochondrial, P09622
Aldehyde dehydrogenase, mitochondrial, P05091
Aldehyde dehydrogenase family 1 member B1, mitochondrial, P30837
Succinate dehydrogenase [ubiquinone] flavoprotein subunit, mitochondrial, P31040
Peptidyl-prolyl cis-trans isomerase F, mitochondrial, P30405
